SNCA viab count: reduces viability of HEK-293 SNCA reporter cells; HEK-293-SNCA-luc viability, GF-AFC fluorescence, 24 h; Potency, µM (doses to about 57.1 µM), most hits filed as cytotoxic; actives 0.12% (n = 150,000); note: nearly all actives have a fitted effect of over 30% in size
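HEK-293-SNCA-luc cells (1500/well) plated 24 h, then exposed 24 h to a dilution series; GF-AFC added 30 min at 37C, fluorescence 405/540 nm; normalised to medium-only and DMSO wells, Hill fit.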
SNCA expr inh: reduces expression of the alpha-synuclein gene; HEK-293 SNCA-luciferase knock-in, luminescence, 24 h; Potency, µM (series often up to 57.2 µM), usual class: inhibitors; actives 0.17% (n = 140,000); AID 1671194; note: nearly all actives have a fitted effect of over 45% in size
HEK293 tox: kills HEK 293 cells. HEK 293 viability, ATP luminescence (CellTiter-Glo), 48-72 h. Potency, µM (titrated, usually from 115 µM), hits mostly inhibitors. actives 6.6% (n = 94,000). AID 1345083; note: nearly all actives have a fitted effect of over 60% in size
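qHTS cytotoxicity; HEK 293, 250 cells/well; compound pinned; 48 or 72 hr, 37 degree Celsius, 5% CO2, 95% humidity; CellTiter-Glo, 10 min RT; luminescence (ATP).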
IP6K1 inhibitor: blocks human inositol hexakisphosphate kinase 1; IP6K1 kinase, ADP-Glo luminescence, 2 h; stronger effect = lower value; activity change, % (series mostly up to about 58 µM); actives 0.81% (n = 140,000); in the data active = activity change below about -25%
Target sequence (Q92551 whole entry, looked up): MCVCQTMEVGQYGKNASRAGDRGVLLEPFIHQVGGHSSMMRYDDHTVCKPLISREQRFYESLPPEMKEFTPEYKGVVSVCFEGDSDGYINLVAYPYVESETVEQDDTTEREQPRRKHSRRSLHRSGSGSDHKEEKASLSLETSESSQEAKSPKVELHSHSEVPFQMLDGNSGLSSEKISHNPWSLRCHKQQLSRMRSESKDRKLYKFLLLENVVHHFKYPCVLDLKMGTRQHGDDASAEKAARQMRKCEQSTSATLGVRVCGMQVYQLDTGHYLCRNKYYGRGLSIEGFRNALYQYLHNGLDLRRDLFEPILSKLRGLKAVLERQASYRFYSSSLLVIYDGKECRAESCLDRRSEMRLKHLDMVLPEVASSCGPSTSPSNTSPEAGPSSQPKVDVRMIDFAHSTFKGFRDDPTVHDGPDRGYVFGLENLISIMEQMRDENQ
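ADP-Glo luminescence measures ADP made by human IP6K1 during a 2 h RT reaction with ATP/IP6 (mix at 1.3 mM/130 uM); top library doses 57.5 and 19.1 uM final.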
FLuc inh: inhibitors of firefly (Photinus pyralis) luciferase; P08659; purified P. pyralis luciferase, luminescence, biochemical; Potency, µM (top dose mostly 115 µM), most hits filed as inhibitors; actives 2.5% (n = 76,000); AID 1347043; note: nearly all actives have a fitted effect of over 65% in size
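Luminescence read by CCD imager after adding enzyme (10nM final) to wells holding compound, titrated in qHTS. Substrates 10uM each D-luciferin and ATP; buffer 50mM Tris acetate pH 7.5, 10mM Mg acetate, Tween-20, BSA.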
3T3 cytotox: kills NIH 3T3 cells; Potency, µM (top dose mostly 96.7 µM), most hits filed as inhibitors; NIH 3T3 viability, CellTiter-Glo ATP luminescence, 48-72 h; actives 4.3% (n = 94,000); note: nearly all actives have a fitted effect of over 55% in size
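Viability of NIH 3T3 cells after 48 or 72 hr compound treatment at 37 °C was assessed by CellTiter-Glo, with luminescence imaged following a 10 min room-temperature step.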
Of the large screens only hits and unclear results are named; the others gave an inactive call; ! = not confirmed by another sample. Shown are actives, neighbours in structure and some others; about 7.3% of the full set was active somewhere. Unless noted, calls come from the whole dose curve; as a rule, active = well fitted curve in the direction sought with a large enough effect; inconclusive = small, poorly fitted or top-dose-only effect, or another doubt; inactive = no such curve, though single readings can be large; an effect the other way counts as inactive or inconclusive.

CCOc1ccc(/C=C/c2nc3ccccc3n2S(=O)(=O)c2ccc(Br)cc2)cc1	SNCA expr inh inconclusive (no result: HEK293 tox, FLuc inh, 3T3 cytotox)
Cc1csc(Nc2ccc3c(n2)CN(Cc2ccccc2C)C(=O)CO3)n1	SNCA viab count inconclusive, SNCA expr inh inconclusive, HEK293 tox 25µM, 3T3 cytotox 25µM
Cc1csc(NC(=O)c2nc3c(o2)CCN(Cc2ccccc2)CC3)n1	SNCA expr inh inconclusive, HEK293 tox 56.2µM, FLuc inh inconclusive, 3T3 cytotox inconclusive
CN(C)c1ccc2ncc(Nc3cccc(C(F)(F)F)c3)n2n1	HEK293 tox inconclusive, 3T3 cytotox inconclusive
COc1ccc(C2Cn3nnc(C(=O)N4CCN(C(=O)c5cccc(C)c5)CC4)c3CO2)cc1 (configuration not stated)	SNCA expr inh inconclusive, HEK293 tox 8.9µM, 3T3 cytotox inconclusive
C[S+](=O)([O-])N1CCC(C(=O)N2CCC(N3CCCC3=O)CC2)CC1	none (no result: FLuc inh)
Cc1noc2c(-c3cccnc3NCCCn3ccnc3)cc(-c3ccccc3)nc12	SNCA expr inh inconclusive, HEK293 tox 71µM, 3T3 cytotox inconclusive
CN(C)C[C@@H]1CN(Cc2ccccc2)C[C@H]1NC(=O)c1ccnn1C	none
CN(C)C(=O)c1csc(N2CCN(c3cccc(Cl)c3)CC2)n1	HEK293 tox inconclusive, FLuc inh inconclusive, 3T3 cytotox inconclusive
Cc1ccccc1C(=O)N(C)Cc1cccc(C(F)(F)F)c1	HEK293 tox inconclusive, 3T3 cytotox inconclusive
COc1ccc(-c2cc(N3CCCC(NC(=O)CCc4ccccc4OC)C3)n[nH]2)cc1 (configuration not stated)	HEK293 tox 40µM, 3T3 cytotox inconclusive
COCCOC1CCN(S(=O)(=O)c2ccc(F)cc2)CC1	none
O=C(NCC1CCCCCC1)c1nc2cccnc2n(CCc2ccccc2)c1=O	HEK293 tox inconclusive, 3T3 cytotox 35µM (no result: FLuc inh)
O=C(NCc1cccc(F)c1)C1CCCN(Cc2cccc(-c3cccs3)c2)C1 (configuration not stated)	HEK293 tox inconclusive, 3T3 cytotox 39.8µM (no result: SNCA viab count, SNCA expr inh, FLuc inh)
COc1ccc(Nc2ccnc(N3CCCC(C(=O)NCc4cccc(F)c4)C3)n2)cc1 (configuration not stated)	SNCA expr inh inconclusive, HEK293 tox 12.6µM, 3T3 cytotox 15.8µM (no result: FLuc inh)
CCCN1CCc2nc(C(=O)Nc3nc(C)cs3)oc2CC1	HEK293 tox inconclusive, FLuc inh 20µM
O=C(Nc1cccc(F)c1)[C@@H]1C[C@@H](c2ccc(F)cc2)N([S+](=O)([O-])c2ccccc2)C1	SNCA expr inh inconclusive, HEK293 tox 35µM, 3T3 cytotox inconclusive
Cc1ccc(C(=O)N2CCC3(C2)C(=O)N(CCc2ccccc2)c2ccccc23)cc1 (configuration not stated)	SNCA expr inh inconclusive, HEK293 tox 32µM!, 3T3 cytotox 40µM!
COc1ccc(OC)c(S(=O)(=O)N2CCCCC2CCn2cc(C(=O)N(C)C)nn2)c1 (configuration not stated)	none (no result: FLuc inh)
O=C(Cc1ccc2c(c1)OCO2)NCc1cccnc1N1CCOCC1	FLuc inh 28µM
CNC(=O)N1CCC(C2CCN(C(=O)Cc3ccccc3)C2)CC1 (configuration not stated)	none
O=C1Nc2ccccc2CC12CCN(Cc1ccc(F)cc1)C2 (configuration not stated)	HEK293 tox 71µM
CNC(=O)c1cc(C)nc2onc(C3CCCN(C(=O)c4cccc(Cl)c4)C3)c12 (configuration not stated)	HEK293 tox inconclusive, 3T3 cytotox inconclusive (no result: SNCA viab count, SNCA expr inh, FLuc inh)
Cc1cc(Nc2cc(N3CCN(C)CC3)nc(/C=C/c3ccccc3)n2)n[nH]1	SNCA viab count 30µM (no result: SNCA expr inh, HEK293 tox, FLuc inh, 3T3 cytotox)
CC(C)CNc1ccc2c(n1)C(C)(C(=O)NC1CCN(C)CC1)CN(Cc1ccccc1)C2 (configuration not stated)	HEK293 tox inconclusive, 3T3 cytotox 32µM
Cc1ccc(C(=O)N(C)C2CCc3ccccc32)cc1 (configuration not stated)	HEK293 tox 100µM, FLuc inh inconclusive, 3T3 cytotox inconclusive
O=C(NC1CCN(C(=O)c2ccc(-c3cccs3)cc2)CC1)c1cccc(Cl)c1	HEK293 tox inconclusive, 3T3 cytotox inconclusive (no result: FLuc inh)
CN(C(=O)c1ccccc1)C1CCCc2ccccc21 (configuration not stated)	HEK293 tox inconclusive, 3T3 cytotox inconclusive
COc1ncc(-c2n[nH]c3c2CC(=O)N(Cc2ccccc2)C3)cn1	HEK293 tox inconclusive, 3T3 cytotox 25µM
Cc1ccc(C(=O)N2CCN(c3ccc4nnc(C)n4n3)CC2)cc1	3T3 cytotox inconclusive (no result: SNCA viab count, SNCA expr inh, FLuc inh)
COc1ccc(CNC(=O)N2CCC3(CC2)CC3c2noc(C)n2)cc1 (configuration not stated)	none (no result: FLuc inh)
FC(F)(F)c1cccc(Nc2cnc3ccc(N4CCOCC4)nn23)c1	HEK293 tox 89µM, 3T3 cytotox inconclusive
O=C(NCCNC(=O)c1ccccn1)c1ccc(-c2cccc(C(F)(F)F)c2)cc1	HEK293 tox inconclusive, 3T3 cytotox inconclusive (no result: SNCA viab count, SNCA expr inh, FLuc inh)
O=C(O)CCC(=O)NC[C@H]1Cn2c(-c3ccc(Cl)cc3)cnc2CO1	none
O=C(CC1CCCCC1)N1CCCC(CN2CCCC2)C1 (configuration not stated)	none
COc1ccc(Nc2ccnc(N3CCN(C(=O)Cc4ccc(F)cc4)CC3)n2)cc1	SNCA expr inh inconclusive, HEK293 tox 11.2µM, 3T3 cytotox 25.1µM (no result: FLuc inh)
NC(=O)c1ccc(NC(=O)c2cc3n(n2)CC(c2ccc(Br)cc2)OC3)cc1 (configuration not stated)	HEK293 tox 35µM, 3T3 cytotox inconclusive
O=C(NC1CCCc2c1[nH]c1c(Cl)cccc21)c1ccncc1 (configuration not stated)	none
COc1ccc(CN2Cc3cc(NC(=O)c4ccccc4OC)ccc3OCC2=O)c(OC)c1	HEK293 tox 39.8µM, 3T3 cytotox 25.1µM
O=C(Nc1ccc(F)cc1)c1ccc2c(c1)OCCN(C1CCC1)C2	HEK293 tox inconclusive, FLuc inh 45µM, 3T3 cytotox inconclusive
CCCNC(=O)[C@@H]1Cc2cn(Cc3nccn3C)c3cccc(c23)[C@H](CC(C)C)N1	HEK293 tox 45µM, 3T3 cytotox 100µM
O=C(C1CCCCN1Cc1ccc(-c2cccs2)cc1)N1CCN(c2ncccn2)CC1 (configuration not stated)	HEK293 tox inconclusive, 3T3 cytotox inconclusive (no result: FLuc inh)
OC[C@@H]1CN(c2ccc(-c3nc(-c4cccc(C(F)(F)F)c4)no3)cn2)C[C@H]1CO	HEK293 tox inconclusive
